# Data as given in ChEMBL document CHEMBL1961873, “Compounds: GSK PKIS; Assays: Nanosyn kinase panel” (2012).
# Columns and labels:
# [1] = biological target: Sphingosine kinase 1 (Homo sapiens) (UniProt Q9NYA1); details: at 1 µM;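 also: mean SPHK1 inhibition value reported from the GSK PKIS kinase panel screen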
# [2] = biological target: T1, Sphingosine kinase 2 (Homo sapiens) (UniProt Q9NRA0); details: at 0.1 µM
# T1 sequence (whole entry): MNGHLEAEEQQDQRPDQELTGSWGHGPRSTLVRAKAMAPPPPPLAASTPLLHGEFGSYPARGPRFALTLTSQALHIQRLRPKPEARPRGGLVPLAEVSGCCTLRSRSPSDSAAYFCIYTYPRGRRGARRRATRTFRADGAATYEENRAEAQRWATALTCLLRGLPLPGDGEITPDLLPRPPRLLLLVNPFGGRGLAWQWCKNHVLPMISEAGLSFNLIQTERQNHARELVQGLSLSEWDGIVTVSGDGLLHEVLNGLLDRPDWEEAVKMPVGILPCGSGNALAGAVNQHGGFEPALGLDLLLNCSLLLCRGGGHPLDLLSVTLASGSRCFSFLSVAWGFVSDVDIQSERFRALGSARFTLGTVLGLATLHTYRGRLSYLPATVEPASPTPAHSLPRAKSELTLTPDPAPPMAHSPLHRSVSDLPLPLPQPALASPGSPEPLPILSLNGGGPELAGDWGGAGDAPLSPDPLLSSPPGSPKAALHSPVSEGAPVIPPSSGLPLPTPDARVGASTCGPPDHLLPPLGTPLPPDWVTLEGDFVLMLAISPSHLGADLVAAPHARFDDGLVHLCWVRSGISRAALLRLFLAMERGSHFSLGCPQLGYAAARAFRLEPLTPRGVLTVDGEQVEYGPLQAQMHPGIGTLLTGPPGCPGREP
# [3] = biological target: T1, Sphingosine kinase 2 (Homo sapiens); details: at 1 µM
# [4] = biological target: Casein kinase II subunit alpha (Homo sapiens) (UniProt P68400); details: at 0.1 µM
# [5] = biological target: Casein kinase II subunit alpha (Homo sapiens) (UniProt P68400); details: at 1 µM
# [6] = biological target: T2, Inhibitor of nuclear factor kappa-B kinase subunit alpha (Homo sapiens) (UniProt O15111); details: at 0.1 µM
# T2 sequence (whole entry): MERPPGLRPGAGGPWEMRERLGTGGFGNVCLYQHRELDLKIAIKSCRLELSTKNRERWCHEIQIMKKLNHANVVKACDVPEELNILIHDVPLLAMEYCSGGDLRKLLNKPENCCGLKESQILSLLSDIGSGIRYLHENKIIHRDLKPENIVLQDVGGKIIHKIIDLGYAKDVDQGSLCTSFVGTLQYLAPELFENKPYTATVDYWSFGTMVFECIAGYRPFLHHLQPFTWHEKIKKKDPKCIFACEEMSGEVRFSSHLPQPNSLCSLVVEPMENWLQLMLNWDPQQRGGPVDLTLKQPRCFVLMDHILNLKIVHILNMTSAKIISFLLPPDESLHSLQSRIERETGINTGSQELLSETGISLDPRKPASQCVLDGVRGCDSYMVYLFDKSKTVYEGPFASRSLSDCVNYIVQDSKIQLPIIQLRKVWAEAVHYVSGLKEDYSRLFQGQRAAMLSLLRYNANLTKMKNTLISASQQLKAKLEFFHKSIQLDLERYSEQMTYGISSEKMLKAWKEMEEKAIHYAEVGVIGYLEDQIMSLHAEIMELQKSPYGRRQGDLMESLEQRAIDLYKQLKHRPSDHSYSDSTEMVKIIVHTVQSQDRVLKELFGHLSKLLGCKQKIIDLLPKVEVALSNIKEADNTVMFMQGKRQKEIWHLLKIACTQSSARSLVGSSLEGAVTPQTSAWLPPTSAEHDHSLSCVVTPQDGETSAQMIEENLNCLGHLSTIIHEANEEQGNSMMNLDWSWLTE
# [7] = biological target: T2, Inhibitor of nuclear factor kappa-B kinase subunit alpha (Homo sapiens); details: at 1 µM
# [8] = biological target: T3, Inhibitor of nuclear factor kappa-B kinase subunit beta (Homo sapiens) (UniProt O14920); details: at 0.1 µM
# T3 sequence (whole entry): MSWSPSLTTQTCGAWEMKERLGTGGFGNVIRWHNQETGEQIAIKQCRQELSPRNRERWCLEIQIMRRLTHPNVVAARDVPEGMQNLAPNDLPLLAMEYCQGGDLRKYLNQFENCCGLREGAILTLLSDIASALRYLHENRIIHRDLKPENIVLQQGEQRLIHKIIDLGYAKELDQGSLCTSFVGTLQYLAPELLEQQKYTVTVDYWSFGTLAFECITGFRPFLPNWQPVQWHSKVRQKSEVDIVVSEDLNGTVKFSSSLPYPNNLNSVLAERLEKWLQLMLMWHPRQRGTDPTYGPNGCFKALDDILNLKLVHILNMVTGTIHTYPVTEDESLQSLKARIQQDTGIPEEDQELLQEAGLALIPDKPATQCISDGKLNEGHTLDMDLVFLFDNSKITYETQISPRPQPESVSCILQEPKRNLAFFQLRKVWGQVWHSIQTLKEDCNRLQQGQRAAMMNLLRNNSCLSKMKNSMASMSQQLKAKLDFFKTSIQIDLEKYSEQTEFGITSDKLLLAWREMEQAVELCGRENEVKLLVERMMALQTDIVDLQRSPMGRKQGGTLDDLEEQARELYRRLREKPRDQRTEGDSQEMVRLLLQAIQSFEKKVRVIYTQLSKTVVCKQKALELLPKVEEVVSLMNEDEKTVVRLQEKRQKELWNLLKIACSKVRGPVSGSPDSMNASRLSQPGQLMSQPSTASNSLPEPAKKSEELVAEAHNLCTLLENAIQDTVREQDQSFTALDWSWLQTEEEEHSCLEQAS
# [9] = biological target: T3, Inhibitor of nuclear factor kappa-B kinase subunit beta (Homo sapiens); details: at 1 µM
# [10] = biological target: T4, Inhibitor of nuclear factor kappa-B kinase subunit epsilon (Homo sapiens) (UniProt Q14164); details: at 0.1 µM
# T4 sequence (whole entry): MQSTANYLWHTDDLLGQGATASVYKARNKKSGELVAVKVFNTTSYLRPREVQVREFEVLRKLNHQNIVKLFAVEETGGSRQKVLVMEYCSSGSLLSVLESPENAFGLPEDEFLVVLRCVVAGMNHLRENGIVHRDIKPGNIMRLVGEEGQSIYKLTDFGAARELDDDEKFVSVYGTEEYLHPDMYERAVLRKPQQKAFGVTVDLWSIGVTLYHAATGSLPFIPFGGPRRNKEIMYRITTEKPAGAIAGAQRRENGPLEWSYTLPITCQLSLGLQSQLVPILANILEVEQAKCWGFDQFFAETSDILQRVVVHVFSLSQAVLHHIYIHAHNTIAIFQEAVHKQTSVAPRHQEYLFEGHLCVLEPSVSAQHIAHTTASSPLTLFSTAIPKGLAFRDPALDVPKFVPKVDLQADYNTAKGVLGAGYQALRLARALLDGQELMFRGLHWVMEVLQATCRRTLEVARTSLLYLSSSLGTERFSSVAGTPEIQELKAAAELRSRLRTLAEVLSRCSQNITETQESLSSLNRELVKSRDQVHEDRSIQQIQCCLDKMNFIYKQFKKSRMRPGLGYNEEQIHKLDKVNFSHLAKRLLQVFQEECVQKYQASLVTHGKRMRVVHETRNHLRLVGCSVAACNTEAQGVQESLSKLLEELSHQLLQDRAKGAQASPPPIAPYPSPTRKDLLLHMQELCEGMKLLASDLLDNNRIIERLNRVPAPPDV
# [11] = biological target: T4, Inhibitor of nuclear factor kappa-B kinase subunit epsilon (Homo sapiens); details: at 1 µM
# [12] = biological target: T5, Serine/threonine-protein kinase Nek1 (Homo sapiens) (UniProt Q96PY6); details: at 0.1 µM
# T5 sequence (whole entry): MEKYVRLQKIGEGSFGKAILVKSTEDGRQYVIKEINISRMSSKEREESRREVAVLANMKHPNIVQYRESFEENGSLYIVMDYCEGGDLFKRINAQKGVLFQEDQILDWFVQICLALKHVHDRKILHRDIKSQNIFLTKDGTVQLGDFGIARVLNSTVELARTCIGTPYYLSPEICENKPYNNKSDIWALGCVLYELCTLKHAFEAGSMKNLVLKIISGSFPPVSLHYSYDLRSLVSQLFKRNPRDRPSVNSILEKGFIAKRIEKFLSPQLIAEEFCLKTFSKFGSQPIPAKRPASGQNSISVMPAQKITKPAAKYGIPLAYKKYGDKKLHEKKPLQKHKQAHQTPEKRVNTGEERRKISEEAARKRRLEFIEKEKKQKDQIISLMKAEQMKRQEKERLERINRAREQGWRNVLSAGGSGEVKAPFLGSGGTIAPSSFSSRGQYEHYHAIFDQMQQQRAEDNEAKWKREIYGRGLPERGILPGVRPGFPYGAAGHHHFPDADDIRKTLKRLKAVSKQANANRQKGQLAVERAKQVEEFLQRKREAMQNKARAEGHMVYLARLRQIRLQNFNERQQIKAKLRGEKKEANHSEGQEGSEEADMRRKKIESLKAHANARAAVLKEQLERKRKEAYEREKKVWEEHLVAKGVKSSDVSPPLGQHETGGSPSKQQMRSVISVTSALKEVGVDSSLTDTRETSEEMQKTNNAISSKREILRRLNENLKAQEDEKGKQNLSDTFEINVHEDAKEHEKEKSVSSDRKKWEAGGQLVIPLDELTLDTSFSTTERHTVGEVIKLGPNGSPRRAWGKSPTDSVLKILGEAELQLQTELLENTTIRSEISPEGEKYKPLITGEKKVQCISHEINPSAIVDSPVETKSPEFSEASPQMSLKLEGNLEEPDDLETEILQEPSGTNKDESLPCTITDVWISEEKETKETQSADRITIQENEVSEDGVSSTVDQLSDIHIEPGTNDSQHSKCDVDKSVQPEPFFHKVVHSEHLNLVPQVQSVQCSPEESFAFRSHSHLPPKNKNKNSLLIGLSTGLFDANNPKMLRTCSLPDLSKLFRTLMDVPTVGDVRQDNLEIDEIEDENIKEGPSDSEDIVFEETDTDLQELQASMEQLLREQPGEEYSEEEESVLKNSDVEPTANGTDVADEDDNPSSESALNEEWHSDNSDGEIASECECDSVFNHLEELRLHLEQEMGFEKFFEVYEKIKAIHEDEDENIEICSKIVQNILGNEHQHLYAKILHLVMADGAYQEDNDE
# [13] = biological target: T5, Serine/threonine-protein kinase Nek1 (Homo sapiens); details: at 1 µM
# [14] = biological target: T6, Serine/threonine-protein kinase Nek2 (Homo sapiens) (UniProt P51955); details: at 0.1 µM
# T6 sequence (whole entry): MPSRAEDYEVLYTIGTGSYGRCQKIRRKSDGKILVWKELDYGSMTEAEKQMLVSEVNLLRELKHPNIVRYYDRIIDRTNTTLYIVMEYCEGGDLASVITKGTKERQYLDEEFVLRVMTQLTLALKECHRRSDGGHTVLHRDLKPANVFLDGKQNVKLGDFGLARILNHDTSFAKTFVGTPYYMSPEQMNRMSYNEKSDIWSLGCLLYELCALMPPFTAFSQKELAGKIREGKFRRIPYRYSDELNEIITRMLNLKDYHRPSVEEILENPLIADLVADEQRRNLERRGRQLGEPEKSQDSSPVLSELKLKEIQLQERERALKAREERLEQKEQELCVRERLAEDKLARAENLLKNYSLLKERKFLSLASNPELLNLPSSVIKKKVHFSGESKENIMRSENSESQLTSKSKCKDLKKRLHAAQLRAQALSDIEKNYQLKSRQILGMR
# [15] = biological target: T6, Serine/threonine-protein kinase Nek2 (Homo sapiens); details: at 1 µM
# [16] = biological target: Serine/threonine-protein kinase Nek6 (Homo sapiens) (UniProt Q9HC98); details: at 0.1 µM
# [17] = biological target: Serine/threonine-protein kinase Nek6 (Homo sapiens) (UniProt Q9HC98); details: at 1 µM
# [18] = biological target: Serine/threonine-protein kinase Nek7 (Homo sapiens) (UniProt Q8TDX7); details: at 0.1 µM
# [19] = biological target: Serine/threonine-protein kinase Nek7 (Homo sapiens) (UniProt Q8TDX7); details: at 1 µM
# [20] = biological target: T7, Serine/threonine-protein kinase Nek9 (Homo sapiens) (UniProt Q8TD19); details: at 0.1 µM;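 also: reported value is the mean percent inhibition of NEK9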
# T7 sequence (whole entry): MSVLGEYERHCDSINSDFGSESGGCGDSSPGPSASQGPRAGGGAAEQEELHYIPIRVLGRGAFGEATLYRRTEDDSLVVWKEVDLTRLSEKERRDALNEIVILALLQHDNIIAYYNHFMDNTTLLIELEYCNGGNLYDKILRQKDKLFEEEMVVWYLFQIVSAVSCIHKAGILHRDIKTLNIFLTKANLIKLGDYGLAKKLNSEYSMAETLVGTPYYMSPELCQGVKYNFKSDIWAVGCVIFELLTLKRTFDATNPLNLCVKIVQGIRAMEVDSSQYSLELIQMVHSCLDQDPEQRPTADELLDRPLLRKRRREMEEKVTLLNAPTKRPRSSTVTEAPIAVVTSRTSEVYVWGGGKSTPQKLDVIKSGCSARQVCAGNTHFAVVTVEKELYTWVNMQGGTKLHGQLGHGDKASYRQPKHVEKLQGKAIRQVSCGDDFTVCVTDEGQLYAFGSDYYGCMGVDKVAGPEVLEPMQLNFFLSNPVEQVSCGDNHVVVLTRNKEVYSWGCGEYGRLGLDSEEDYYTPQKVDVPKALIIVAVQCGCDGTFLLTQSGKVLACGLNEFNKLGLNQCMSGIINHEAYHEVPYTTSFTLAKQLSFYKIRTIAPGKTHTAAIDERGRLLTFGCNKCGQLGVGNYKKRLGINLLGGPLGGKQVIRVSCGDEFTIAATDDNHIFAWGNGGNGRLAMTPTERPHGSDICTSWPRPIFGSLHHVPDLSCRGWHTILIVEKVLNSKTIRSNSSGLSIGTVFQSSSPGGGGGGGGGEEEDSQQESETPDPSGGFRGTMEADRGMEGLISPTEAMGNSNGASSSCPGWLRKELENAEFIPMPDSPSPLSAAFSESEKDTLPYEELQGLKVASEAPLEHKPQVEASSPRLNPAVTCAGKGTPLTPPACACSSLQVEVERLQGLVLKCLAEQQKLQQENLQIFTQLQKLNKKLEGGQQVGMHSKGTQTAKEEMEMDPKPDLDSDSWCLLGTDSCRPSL
# Chain of Serine/threonine-protein kinase Nek7 (Homo sapiens) (Q8TDX7 whole entry, looked up): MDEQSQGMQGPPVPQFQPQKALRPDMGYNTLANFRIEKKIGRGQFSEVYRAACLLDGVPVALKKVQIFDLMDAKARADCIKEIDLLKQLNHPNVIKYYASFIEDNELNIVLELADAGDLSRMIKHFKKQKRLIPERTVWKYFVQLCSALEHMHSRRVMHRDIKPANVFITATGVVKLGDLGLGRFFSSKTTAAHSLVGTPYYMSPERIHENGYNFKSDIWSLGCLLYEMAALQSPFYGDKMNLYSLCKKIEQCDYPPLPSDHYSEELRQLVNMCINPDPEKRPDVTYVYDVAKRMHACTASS
# Chain of Serine/threonine-protein kinase Nek6 (Homo sapiens) (Q9HC98 whole entry): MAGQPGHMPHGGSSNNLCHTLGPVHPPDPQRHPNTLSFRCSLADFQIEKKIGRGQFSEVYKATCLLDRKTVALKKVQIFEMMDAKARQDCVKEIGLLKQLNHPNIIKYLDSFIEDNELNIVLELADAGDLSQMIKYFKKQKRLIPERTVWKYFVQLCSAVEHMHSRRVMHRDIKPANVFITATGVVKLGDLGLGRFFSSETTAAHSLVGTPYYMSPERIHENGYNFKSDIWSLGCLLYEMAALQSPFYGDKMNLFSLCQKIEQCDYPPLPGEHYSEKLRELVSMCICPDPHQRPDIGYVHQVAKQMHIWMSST
# Chain of Casein kinase II subunit alpha (Homo sapiens) (P68400 whole entry, looked up): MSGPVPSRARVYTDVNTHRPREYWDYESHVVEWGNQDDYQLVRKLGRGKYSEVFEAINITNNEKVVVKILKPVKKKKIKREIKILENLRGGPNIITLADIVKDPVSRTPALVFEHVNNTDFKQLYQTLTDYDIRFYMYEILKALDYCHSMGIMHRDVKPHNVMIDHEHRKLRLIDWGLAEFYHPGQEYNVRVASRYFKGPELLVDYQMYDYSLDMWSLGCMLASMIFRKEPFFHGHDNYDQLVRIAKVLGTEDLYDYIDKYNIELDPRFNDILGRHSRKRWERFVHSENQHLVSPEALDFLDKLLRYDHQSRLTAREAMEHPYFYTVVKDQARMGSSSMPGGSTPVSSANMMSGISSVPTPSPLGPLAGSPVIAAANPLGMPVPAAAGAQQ
# Chain of Sphingosine kinase 1 (Homo sapiens) (Q9NYA1 whole entry): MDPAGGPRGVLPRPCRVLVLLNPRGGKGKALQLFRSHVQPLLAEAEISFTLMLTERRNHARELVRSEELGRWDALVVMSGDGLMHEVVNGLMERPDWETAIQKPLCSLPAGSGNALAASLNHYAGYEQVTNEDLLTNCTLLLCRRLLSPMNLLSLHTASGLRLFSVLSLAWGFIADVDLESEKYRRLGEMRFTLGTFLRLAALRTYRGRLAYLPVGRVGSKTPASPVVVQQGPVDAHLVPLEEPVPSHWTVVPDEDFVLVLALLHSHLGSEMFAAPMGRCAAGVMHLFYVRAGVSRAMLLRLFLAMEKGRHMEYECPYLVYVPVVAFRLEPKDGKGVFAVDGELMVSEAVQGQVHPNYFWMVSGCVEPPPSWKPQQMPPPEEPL
smiles,measurement,setting,value
Cc1nnc(-c2ccc(C)c(-c3ccc(C(=O)Nc4cccc(C#N)c4)cc3)c2)o1,inhibition,[1],0%
same,inhibition,[2],0%
same,inhibition,[3],1.55%
same,inhibition,[4],1.51%
same,inhibition,[5],6.5%
same,inhibition,[6],7.7%
same,inhibition,[7],4%
same,inhibition,[8],3.09%
same,inhibition,[9],8.71%
same,inhibition,[10],3.28%
same,inhibition,[11],6.02%
same,inhibition,[12],1.56%
same,inhibition,[13],4.44%
same,inhibition,[14],3.25%
same,inhibition,[15],2.64%
same,inhibition,[16],1.65%
same,inhibition,[17],0.35%
same,inhibition,[18],3.44%
same,inhibition,[19],3.07%
same,inhibition,[20],5.36%
